# Screens from PubChem.
# MARV entry inh: qHTS for inhibitors of binding or entry into cells for Marburg Virus | Marburg virus pseudotyped entry inhibition, cell reporter | Potency, µM (top dose mostly 37.8 µM), without a hit: top-dose activity change, negative = inhibition, actives largely listed as inhibitors | actives 1.8% (n = 300,000) | AID 540276, 2011; calls by dose curve; tested in HEK293 cells; note: potency is the fitted concentration of half-maximal effect
# Lassa entry inh: qHTS for Inhibitors of binding or entry into cells for Lassa Virus; actives 1.2% (n = 300,000); Lassa virus pseudotype entry inhibition, cell reporter; Potency, µM (highest dose often 37.9 µM), without a hit: top-dose activity change, negative = inhibition, hits mostly inhibitors; AID 540256, 2011; calls by dose curve; tested in HEK293 cells; note: potency is the fitted concentration of half-maximal effect; nearly all actives have a fitted effect of over 50% in size
# VACV Venus inh: qHTS for Stage-Specific Inhibitors of Vaccinia Orthopoxvirus: Venus Reporter Primary qHTS; Vaccinia virus Venus reporter expression, fluorescence; actives 0.46% (n = 330,000); Potency, µM (top dose mostly 36.5 µM), inactives show at the top dose activity change, negative = inhibition, actives largely listed as inhibitors; calls by dose curve; tested in A549 cells; note: potency is the fitted concentration of half-maximal effect; nearly all actives have a fitted effect of over 30% in size
# HCMV inh: qHTS Assay for inhibitors of the human cytomegalovirus (HCMV); HFF cells, HCMV-luciferase reporter, 72 h; active compounds read low; activity change, negative = inhibition, % at 57.5 µM; actives 4.5% (n = 410,000); AID 1259415, 2018; in the data active = activity change below about -60%; inconclusive = no clear call, values can overlap the other calls; inactive = above about -39%
#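 Luciferase read-out from HCMV-luciferase-infected HFFs (MOI 1 PFU/cell) 72 h post infection at 37C; compounds added after 16 h cell attachment; activity normalized between buffer-only basal and Salinomycin (10uM) inhibitor controls.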
# HCV inhibitor: qHTS Assay for Inhibitors of Hepatitis C Virus (HCV); Huh7.5.1 HCVcc-Cre infection, luciferase reporter, 44 h; Potency, µM (doses to about 41.8 µM), inactives show at the highest dose activity change, negative = inhibition, actives largely listed as inhibitors; actives 3.4% (n = 340,000); active = well fitted inhibition curve with a large enough effect; inconclusive = small, poorly fitted or top-dose-only effect, or another doubt; inactive = no such curve, though single readings can be large or run the other way; note: potency is the fitted concentration of half-maximal effect
#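 Infectious HCV cell culture screen: compound-treated cells (1,000/well, pre-plated 4 h) are infected with HCVcc-Cre at roughly 0.5 moi and grown 44 h. Infection is quantified by luciferase signal after 15 min substrate incubation at room temperature.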
# VACV mCherry inh: qHTS for Stage-Specific Inhibitors of Vaccinia Orthopoxvirus: mCherry Reporter Primary qHTS; Vaccinia virus mCherry reporter infection, fluorescence; Potency, µM (top dose mostly 36.5 µM), inactives show top-dose activity change, negative = inhibition, actives largely listed as inhibitors; actives 0.63% (n = 310,000); AID 720579, 2013; calls by dose curve; tested in A549 cells; note: potency is the fitted concentration of half-maximal effect; nearly all actives have a fitted effect of over 35% in size
# Numbers without * were called inactive; i = inactive; ? = inconclusive; . = no result shown; ! = not active in a repeat; [ ] = dose if it differs, or a comment. Only some compounds are listed: those with a hit (about 7.8% of all), similar ones and a draw of the others. % is set by controls: 0 for no effect and ±100 for the full control effect.
SMILES,MARV entry inh,Lassa entry inh,VACV Venus inh,HCMV inh,HCV inhibitor,VACV mCherry inh
CCC(=O)Nc1ccccc1-c1nc2ccccc2n(C(CC)C(=O)Nc2cccc(Cl)c2)c1=O (configuration not stated),-15%[46.1 µM],-13%[46.1 µM],?,-108*,.,?
CCOC(=O)c1c(-c2ccccc2)csc1NC(=O)/C(C#N)=C/c1ccc(O)c(OC)c1,4%,-11%,70%,-65*,-20%,9%
COc1cc(CCCN2C(=S)NC[C@@H]2Cc2ccccc2)cc(OC)c1OC,.,.,-18%,12,?,-7%
COc1cccc([C@@H]2Oc3ccc(Br)cc3C[C@@H]2OC(=O)Nc2cc(OC)c(OC)c(OC)c2)c1,-5%[14.2 µM],.,.,.,.,.
O=C1CC(c2ccc(F)c(Br)c2)C2=C(CCCC2=O)N1 (configuration not stated),-2%,22%,-23%,-102*,-8%,-20%
O=C(Nc1ccc2c(c1)CCCN2C(=O)c1cccs1)c1c(F)cccc1F,.,?,-5%,-75*,?,1%
O=C(Nc1ccccc1N1CCOCC1)c1ccc([N+](=O)[O-])cc1,9%,-15%,.,-101*,2%,.
Cc1ccc(-c2ocnc2C(=O)Nc2ccccc2NC(=O)c2ccccn2)cc1,?,-20%,-12%,?,?,-20%
Nc1cc(=O)[nH]c(=O)n1-c1cccc(F)c1,-2%[46.1 µM],15%,-4%,-84*,4%,i
CCNC(=S)NN=C1c2ccccc2-c2ccccc21,5%[46.1 µM],-25%,-19%,73,16µM*,-23%
CN(Cc1ccccn1)C(=O)c1cc(COc2ccc(F)c(F)c2)on1,.,.,-17%,-93*,.,-8%
Cc1ccc(C)c(N(C(=O)CNC(=O)c2ccco2)C(C(=O)NCC2CCCO2)c2ccccc2)c1 (configuration not stated),-6%,3%,-11%,?,-1%,-9%
Cc1ccc(S(=O)(=O)c2cn(CC(=O)Nc3ccc4c(c3)OCO4)c3ccc(C)cc3c2=O)cc1,?,-2%[46.1 µM],4%,-6,.,-10%
CN(C)CCOc1nc(-c2ccccc2)nc2c1oc1ccccc12,?,?,1%,-77*,?,.
C=CCOC(=O)C1=C(C)NC(SCC)=C(C#N)C1c1ccc(Cl)cc1 (configuration not stated),?,-7%,-20%,-30,10µM*,i
Cc1ccc2nc(Cl)c3cc(C(=O)NC4CCC(C)CC4)sc3c2c1 (configuration not stated),10%[46.1 µM],-11%[46.1 µM],-11%,-20,.,-3%
Cc1cc(N2CCN(C(=O)c3ccoc3)CC2)n2nc(-c3ccccc3)cc2n1,.,.,-13%,-8,.,?
CCOC(=O)c1cccc(NC(=O)Cc2ccc(NC(=O)N3CCCCc4ccccc43)cc2)c1,.,-15%[46.1 µM],-19%,?,.,-3%
C#CCN(C[C@@H]1[C@@H](OC(=O)NC2CC2)[C@@H](OC(=O)NC2CC2)Cn2c(=O)n(CCCCCC)c(=O)n21)S(=O)(=O)c1ccc(C)cc1,.,.,?,-8,.,i
COc1ccc(C(=O)C[n+]2ccc(N(C)C)cc2)cc1,2%[46.1 µM],?,-16%,-68*,?,i
Cc1nc(SC(C)C(=O)NCC2CCCO2)c2cc(-c3ccccc3)sc2n1 (configuration not stated),0.63µM*,0.5µM*,-2%,-89*,4%,5µM*
O=C(N/N=C/c1cccc([N+](=O)[O-])c1O)C(O)(c1ccccc1)c1ccccc1,.,.,.,51,9%,.
CCOc1ccccc1-c1nc(-c2cc3ccccc3nc2OC)no1,?,-20%,-23%,61,11µM*,.
C=CCn1c(O)c(C(C)=NCc2cccnc2)c(=O)[nH]c1=O,7%,?,.,68,13%,.
COc1ccc(Nc2nc(N)c([N+](=O)[O-])c(N3CCCC3)n2)cc1,.,.,.,-15,?,.
SMILES,MARV entry inh,Lassa entry inh,VACV Venus inh,HCMV inh,HCV inhibitor,VACV mCherry inh
COc1cc(OC)c(OC)cc1CNC(=O)c1cccc(S(=O)(=O)N2CCc3ccccc3C2)c1,?,?,-29%,?,1.8µM*,-14%
Cc1ccc(CNC(=O)c2ccc(CN3CC(=O)N4CCCCC4C3=O)cc2)cc1 (configuration not stated),.,-13%[46.1 µM],-13%,8,.,-14%
COc1cccc(-c2cccc(NC(=O)C3CCN(Cc4cccc(C)n4)CC3)c2)c1,-4%,4%,-7%,-30,-14%,i
CN1CC(=O)NC1=N,.,.,16%,.,.,4%
Cc1ccc(OC(F)F)c(NC(=O)Nc2cccc(C(F)(F)F)c2)c1,?,?,.,-99*,10µM*,.
COc1ccccc1N1CCN(CCCCCCOc2ccc(F)cc2)CC1,18µM*,?,-21%,?,?,-2%
Cc1cccc(N2CCN(C(=O)Cn3nc(C)c4sc5ccccc5c4c3=O)CC2)c1C,?,?,-3%,9,.,-11%
CCn1c(SCC(=O)NCc2ccco2)nc2ccccc2c1=O,.,.,.,-11,-7%,.
O=C(NCc1ccccc1Cl)c1cc2cccc3c2n1CCS3,.,?,5%,0,.,-17%
CCOc1ccc(NC(=O)c2cccc(OC(=S)N3CCOCC3)c2)cc1,-18%[46.1 µM],0%,-17%,-68*,-7%,-16%
CCC(c1nnc(SCC(=O)Nc2ccc(Cl)cc2C(F)(F)F)n1C1CCCCC1)N(C)C (configuration not stated),?,13µM*,-21%,-36,1%,-6%
COC(=O)c1cn(C(=O)c2ccc(C)cc2)c2ccccc12,.,.,.,-7,-29%,.
CC(C)C(=O)Nc1cccc(NC(=S)NC(=O)c2ccccc2Cl)c1,?,-4%,.,-30,?,.
Cc1ccccc1/C=C\c1nc2ccccc2c(=O)n1Cc1ccccc1,?,5%,-17%,8,2%,-5%
OCCN1CCN(CC/C=C2/c3ccccc3Sc3ccc(C(F)(F)F)cc32)CC1,8.9µM*,5.8µM*,-29%,-30,0.89µM*,-16%
CCc1cccc(NC(=O)CCC(=O)N2CCSc3ccccc32)c1,.,-5%[46.1 µM],-14%,-66*!,-23%,i
COc1ccc(C(=O)N2CCN(c3ccc(NC(=O)c4cccs4)cc3)CC2)cc1,-24%,1%,-15%,-68*,?,-2%
C=C1C=C(C)n2ncc(C(=O)Nc3cccc4cnccc34)c2N1,.,.,-10%,.,.,-3%
Cc1nn2c(=O)cc(COC(=O)c3ccc(NC(=O)C4CCCCC4)cc3)nc2s1,.,4%[46.1 µM],?,-65*,.,-41%
O=C1NC(=O)C(Cc2ccccc2F)(C2CCN(Cc3cccn3-c3cccnc3)CC2)N1 (configuration not stated),.,.,0%,.,.,i
CCn1nnc2cc(C(=O)NCCc3ccccc3F)ccc21,6.3µM*,1.1µM*,-4%,66,19%,-12%
